This is a sample that favours compounds with a hit; in the whole collection about 7% have one here.
ADAM17 inh: inhibitors of human ADAM17; recombinant ADAM17, EDANS/DABCYL FRET peptide cleavage; inhibition, % at 6.95 µM; AID 720648; P78536; 0.83% of 370,000 active;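 active means inhibition above the mean of compounds lying between control limits plus 3 SD, set per campaign, cut at about 8.5% in these data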;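 further: 0% = DMSO-only wells as the low control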
NR3A LBD binder: modulates the human NR3A ligand-binding domain | Tm shift relative to glycine control, % at 25 µM | NR3A LBD differential scanning fluorimetry, Tm shift; 0% = protein alone, 100% = glycine-bound protein | 2.5% of 340,000 active;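 active means melting temperature shift of at least 10% of the positive control shift, at one fixed dose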
rCAG binder: r(CAG) repeat RNA binding | TO-PRO-1 dye displacement fluorescence | inhibition, % at 3 µM | 1.3% of 370,000 active;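 active means inhibition above the plate cutoff, the mean of all test compounds on that plate plus 3 SD, cut at about 35% in these data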;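 further: 0% = DMSO alone and 100% = 100 µM mitoxantrone as full dye displacement; higher means more dye released from RNA so lower well fluorescence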
ADAM10 inh: inhibits human ADAM10 | O14672 | recombinant ADAM10, EDANS/DABCYL FRET peptide cleavage, 3 h | inhibition, % at 7 µM | 0.62% of 370,000 active | AID 720582;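 active means inhibition above a per-campaign cutoff equal to the mean of compounds falling between control-based bounds plus 3 SD, cut at about 20% in these data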;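 further: 0% = DMSO wells while the 100% control is not disclosed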
proKLK7 act: proKLK7 (human) activation, primary screen; P49862; purified proKLK7, EDANS-DABCYL substrate fluorescence; 100% is mature enzyme control, 0% vehicle; activation, % at 7 µM; 0.9% of 370,000 active;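 active means activation above the mean of all tested compounds plus 3 SD, computed per campaign excluding outliers beyond control limits, cut at about 13% in these data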
Target sequence (P49862 whole entry, looked up): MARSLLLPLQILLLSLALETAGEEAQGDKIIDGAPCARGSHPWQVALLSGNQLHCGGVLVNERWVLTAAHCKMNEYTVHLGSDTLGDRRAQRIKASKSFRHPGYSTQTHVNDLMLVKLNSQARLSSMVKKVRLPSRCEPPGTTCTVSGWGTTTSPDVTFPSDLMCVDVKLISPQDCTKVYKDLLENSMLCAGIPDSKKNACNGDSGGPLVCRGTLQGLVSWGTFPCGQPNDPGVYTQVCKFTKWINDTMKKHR
AHR act: activates the human aryl hydrocarbon receptor. P35869. AHR-responsive luciferase reporter cells, luminescence. activation, % at 5 µM. 2.5% of 320,000 active; in the data active means activation above about 47%;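 further: 0% = vehicle wells and 100% = reference agonist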
KLK7 act conf: proKLK7 activation, confirmation | shares compounds with proKLK7 act | purified proKLK7, EDANS-DABCYL substrate fluorescence; scaled: vehicle 0, mature enzyme 100 | activation, % at 7 µM | 68% of 3,200 active;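 active means activation, as change over the incubation, above the mean of all tested compounds plus 3 SD, cut at about 13% in these data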
EDANS interfere: optically interferes with EDANS-DABCYL signal, flagging KLK7 hits. shares compounds with proKLK7 act. EDANS-DABCYL substrate fluorescence interference, no enzyme, 4 h; solvent 0%, active enzyme control 100%. activation, % at 7 µM. 80% of 3,200 active;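 active means activation above the all-compound mean plus 3 SD, ignoring values outside control-based bounds, cut at about 4.8% in these data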;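 further: value is the 4 h activation minus the activation read at time zero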
* = called active by the depositor; i = inactive; . = no result given.

SMILES	ADAM17 inh	NR3A LBD binder	rCAG binder	ADAM10 inh	proKLK7 act	AHR act	KLK7 act conf	EDANS interfere
Cc1nccc(-c2sc(-c3cccs3)nc2C)n1	i	1	1	i	41*	37	20*	21*
O=C(NC(CO)(CO)CO)c1coc(=O)c(Br)c1	-59	2	3	-242	41*	-1	54*	54*
CC1(C)Cc2nc(NC3CCCCC3)c(C#N)cc2CO1	-98	0	-6	-303	0	1	.	.
CC(=O)c1cc(-c2ccccc2)n(CC(=O)NCc2ccc(F)cc2)c1C	3	.	5	-1	0	.	.	.
Cc1nc(-c2ccc(NC(=O)c3ccco3)cc2)cs1	1	4	0	1	0	-4	.	.
COc1cc2[nH]c(Cl)c([N+](=O)[O-])c2cc1OC	-180	-1	-2	-440	58*	3	7	5.9*
Cc1ccc(C(=O)NCC(=O)OCCCOC(=O)CNC(=O)c2ccc(C)c(C)c2)cc1C	-1	1	1	-6	0	1	.	.
CCN(CC)C(=O)c1cc2c(=O)n3ccccc3nc2s1	i	-1	1	i	64*	10	64*	82*
Cc1ccc(C(=O)COC(=O)CSc2cccc3cccnc23)c(C)c1	-39	3	0	-107	15*	-1	12	12*
O=c1oc2cc(O)ccc2cc1S(=O)(=O)c1ccccc1	i	-1	1	i	38*	1	73*	67*
C[n+]1ccc(/C=C/c2c[nH]c3ccc(F)cc23)cc1	1	0	-167	-13	15*	.	10	14*
C=C(C)Cn1c2ccc(NC(=O)NCc3ccc(F)cc3)cc2c(=O)n1C	i	.	0	i	30*	.	10	15*
COc1ccc2c(c1)Sc1ccccc1N2	-7	7	3	-11	0	.	.	.
O=C(O)c1cc(-c2ccco2)nc2ccccc12	i	4	14	i	21*	5	16*	16*
Nn1c(SCC(=O)N2c3ccccc3Sc3ccc(Cl)cc32)nnc1-c1n[nH]c2c1CCC2	7	.	8	5	0	.	.	.
CCOC(=O)/C(=N/Nc1ccc(C)cc1)S(=O)(=O)c1ccc(Cl)cc1	0	0	0	10	0	1	.	.
Nc1nnnn1/N=C/c1ccccc1OCc1ccc(Cl)cc1	1	-5	11	-5	-1	5	.	.
COc1ccccc1N1CCN(C(=O)/C=C/c2c(Cl)nc3ccccn23)CC1	0	-15	-3	-2	0	-1	.	.
COc1ccc(NC(=O)NCCCN2CCc3ccccc3C2)cc1	-4	0	4	-32	0	4	.	.
COc1cccc(C2Nc3ccc4ccccc4c3C3=C2C(=O)CC(C)(C)C3)c1OCC(=O)O (centres undefined)	i	0	26	i	26*	0	11	5.4*
Cc1ccc(N=N/C(=C\O)C(=O)c2ccncc2)cc1	-2	1	-5	-4	0	9	.	.
N#C/C(=N\Nc1ccc(F)cc1)C(=O)C1CC1	-5	0	0	3	1	2	.	.
CCOC(=S)SCC(=O)N1CCc2ccccc2C1C1C(=O)CC(C)(C)CC1=O (centres undefined)	-4	1	4	0	0	0	.	.
CCc1nnc(NS(=O)(=O)c2ccc(NC(=O)c3ccco3)cc2)s1	-2	3	8	0	0	0	.	.
O=C(O)c1cc(NC(=O)c2ccc3c(c2)C(=O)N(Cc2cccnc2)C3=O)cc(C(=O)O)c1	-5	0	0	7	1	1	.	.

Assay outcomes as filed in PubChem BioAssay.
